Pf growth 48h – inhibits P. falciparum growth in the first generation, 48 h | P. falciparum luciferase growth in erythrocytes, 48 h | Potency, µM (highest dose often 28.7 µM), inactives show at the top dose activity change, negative = inhibition, most hits filed as inhibitors | actives 5.9% (n = 310,000) | AID 504832; also: potency is read from the fitted curve at half-maximal effect; % is scaled to controls: 0 for no effect and ±100 for the full control effect
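A one-generation exposure of luciferase-tagged malaria parasites in RPMI 1640/Albumax erythrocyte culture, 37 C and 5% CO2. Inhibition is inferred from decreased luminescence after adding detection reagent.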
Cycloheximide cs – affects cycloheximide protein synthesis inhibition readout, counter-screen; cell reporter, cycloheximide protein synthesis inhibition counterscreen; max response, %; actives 12% (n = 300,000); AID 2314; in the data active = max response mostly above about 13%, no sharp cut-off; inactive = mostly below about 14%; also: read at 38.3 µM for the half of the compounds with a filed dose; 0% is about no effect
NS1 inh – blocks influenza NS1 protein function. Potency, µM (titrated, usually from 46.1 µM), inactives show at the top dose activity, positive = more growth. actives 0.4% (n = 270,000). AID 2326; calls by dose curve; also: potency is read from the fitted curve at half-maximal effect; actives are rising curves; nearly all actives have a fitted effect of over 50% in size
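S. cerevisiae expressing influenza A NS1, grown in glucose, washed, then diluted 1:100 into pH 6.0 -URA galactose medium with 23 nl compound. Growth recovery read as OD600; NS1-free strain serves as control.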
SARS PLP yeast – blocks SARS-CoV papain-like protease in a yeast assay | S. cerevisiae expressing SARS-CoV PLpro, growth rescue | Potency, µM (highest dose often 32.9 µM), for inactives: at the top dose activity, positive = growth rescue, usual class: activators | actives 0.19% (n = 330,000); calls by dose curve; also: potency is read from the fitted curve at half-maximal effect; 0% is about no effect; nearly all actives have a fitted effect of over 55% in size
Shiga toxin inh – inhibitors of Shiga toxin in Vero cells. Vero cells, Shiga toxin protein synthesis inhibition reporter. inhibition, % at 38.7 µM. actives 9.2% (n = 290,000). AID 2315; in the data active = inhibition mostly above about 28%, no sharp cut-off; inactive = mostly below about 43%; also: 0% is about no effect
Pf growth 96h – P. falciparum growth inhibition at 96 hour, primary screen for plastid delayed-death inhibitors; P. falciparum luciferase reporter growth, 96 h; Potency, µM (series often up to 28.7 µM), inactives show top-dose activity change, negative = inhibition, hits mostly inhibitors; actives 6.9% (n = 320,000); also: potency is read from the fitted curve at half-maximal effect; % is scaled to controls: 0 for no effect and ±100 for the full control effect
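Delayed-death screen, second-generation endpoint: infected erythrocytes, 2% hematocrit, 0.05% parasitemia final; 96 hours at 37 C, 5% CO2; luciferase detection reagent; luminescence decrease equals reduced growth.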
An asterisk follows results filed as active; ? = inconclusive; . = not tested or not shown; [ ] = another dose, or the depositor's remark. An excerpt weighted towards active compounds, which were near 21% of everything screened. Unless noted, calls follow the shape of the dose curve; as a rule, active = well fitted inhibition curve with a large enough effect; inconclusive = small, poorly fitted or top-dose-only effect, or another doubt; inactive = no such curve, though single readings can be large or run the other way.

SMILES	Pf growth 48h	Cycloheximide cs	NS1 inh	SARS PLP yeast	Shiga toxin inh	Pf growth 96h
CCOC(=O)c1c(N)sc(C(=O)OC)c1C	42%	17	-8%	-2%	40	50%
COc1ccccc1NC(=O)CSc1nnc(-c2ccoc2C)n1C	1%	-1	1%	-2%	-2	0%
CC(/C=N\NC(=O)c1ccc(C)nc1)=C\c1ccccc1	?	12	3%	5%	39	?
COc1ccc(C(=O)N2CCCC(CNC(=O)c3ccccc3Cl)C2)o1 (stereo not drawn)	0%	18*	3%	3%	20	68%
COc1ccc(NC(=O)CNC(=O)Cc2ccccc2)cc1	-24%	8	-2%	4%	18	19%
O=C(COc1ccccc1Cl)Nc1cc(NC(=O)COc2ccccc2Cl)cc(C(=O)O)c1	21%	-1	?	-1%	-9	159%
CCC(C)C(NC(=O)c1ccccc1)C(=O)Nc1ccc(S(=O)(=O)Nc2cc(C)nc(C)n2)cc1 (stereo not drawn)	?	.	.	-1%	.	?
O=C1/C(=C/c2ccncc2)SC(=S)N1Nc1ccccc1	8.3µM*	11	3%	-4%	5	9.3µM*
COC(=O)[C@]1(CC(C)C)N[C@H](c2ccc(SC3CCCCC3)c(OC)c2)[C@@H]2C(=O)N(C)C(=O)[C@@H]21	?	.	.	5%	.	8.3µM*
CCCc1cc(=O)oc2cc(C)cc(OCC(=O)NCc3ccncc3)c12	9.3µM*	-3	-1%	-4%	-12	8.3µM*
CC(C)(C)c1ccc(C(=O)NCC(=O)N2CCCC2)cc1	8%	26*	-1%	3%	37	-2%
O=C(Nc1cnn(Cc2ccc(F)cc2)c1)c1cc(-c2ccc(Br)cc2)on1	.	.	-10%	.	.	.
CNCC(O)CN(c1ccccc1)c1ccccc1 (stereo not drawn)	?	-1	0%	-2%	-5	57%
CNC(=O)c1cc(C(=O)c2ccc(Cl)cc2)c[nH]1	.	24*	0%	-4%	56*	25%
CCOC(=O)C1(CCc2ccccc2)CCN(Cc2ccc(C(=O)OC)cc2)CC1	?	-4	-36%	-5%	-22	-8%
O=C1S/C(=C\c2ccc(N3CCOCC3)o2)C(=O)N1Cc1c(F)cccc1Cl	?	-2	-22%	-4%	-9	12µM*
CCN(CC)c1ccc2c(C)cc(=O)oc2c1	-9%	.	.	-6%	.	?
O=c1[nH]cnc2scc(-c3ccc(-c4ccccc4)cc3)c12	.	29*	-2%	-7%	47	163%
O=C(Nc1nnc(C2CC2)s1)c1ccco1	190%	29*	.	0%	107*	124%
Cc1cc(OCC(=O)NC(C)C)ccc1Cl	0%	9	.	0%	32	?
O=[N+]([O-])c1ccc(OCCn2cnc3ccccc32)cc1	?	-3	.	-2%	-6	8%
CCOc1ccc(CN(C)C(=O)CCl)cc1	6.6µM*	4	.	2%	9	12%[5.75 µM]
COc1ccc(OC)c(NC(=O)CCCNC(=O)Cn2cnc3sc(C)c(C)c3c2=O)c1	5%	-2	-22%	1%	-5	?
C/C(=N\NC(=O)c1ccc2c(c1)OCO2)c1cccnc1	18%	37*	-8%	-1%	90*	-7%
NC(=O)NC(=O)COC(=O)[C@H](Cc1ccccc1)NC(=O)c1cccs1	?	-7	.	0%	-8	-4%
SMILES	Pf growth 48h	Cycloheximide cs	NS1 inh	SARS PLP yeast	Shiga toxin inh	Pf growth 96h
COc1ccc(OC)c(S(=O)(=O)N2Cc3ccccc3CC2C(=O)Nc2nccs2)c1 (stereo not drawn)	103%	64*	-27%	4%	107*	18%
N#Cc1ccc(C[C@@H](NS(=O)(=O)c2ccc(C(=O)O)cc2)C(=O)O)cc1	?	-3	.	-6%	-5	2%
CCOc1ccc(CC2S/C(=N/c3ccccn3)NC2=O)cc1 (stereo not drawn)	15µM*	-4	2%	2%	28	80%
O=C(Cc1ccccc1)Nc1cc(C(=O)c2ccccc2)ccc1N1CCOCC1	.	-2	-48%	-11%	-9	5.2µM*
Cc1cccc(N(C)S(=O)(=O)c2ccc(-c3cnc(C4CC4)o3)cc2)c1	0%	-3	-12%	-5%	-2	15µM*
Cc1ccc(-c2noc(CCC(=O)NC3CCCc4ccccc43)n2)cc1 (stereo not drawn)	-23%	1	-8%	1%	-5	1.7µM*
CN1C(=O)C2(NC(=O)c3ccccc3N2C)c2ccccc21 (stereo not drawn)	0%	-2	2%	0%	-5	50%
O=C(Nc1ccc(Br)cc1)c1ccc(F)c(S(=O)(=O)N2CCN(c3ccccn3)CC2)c1	?	7	.	1%	8	-3%
O=C(CCC1CCCCC1)NNC(=O)c1cnccn1	13µM*	-4	5%	?	-5	?
Nn1cnc2cc3ccccc3cc2c1=O	39%	18	-1%	18%	36	18%
Cc1c(C)c2c(OCC(=O)Nc3cccnc3)cc3c(c2oc1=O)CCC(C)(C)O3	?	-2	-13%	-1%	-7	4.1µM*
COc1cc([N+](=O)[O-])ccc1N=Nc1c(N)[nH]n(-c2ccccc2)c1=O	-4%	11	.	0%	13	0%
Cc1ccc(NC2CCCN(C(=O)CCCN3CCCCC3=O)C2)cc1C (stereo not drawn)	?	13*	9%	-3%	21	?
Cc1ccc2c(COC(=O)CC3Sc4ccccc4NC3=O)cc(=O)oc2c1C (stereo not drawn)	41%	6	16%	3%	-11	42%
COc1ccc(C(=O)Nc2ccc(Cn3ccnc3)cc2)cc1OC	34%	13*	0%	1%	21*	10µM*
Cc1ccc(Nc2nc(N)nc(CSc3ncccn3)n2)cc1	.	29*	-9%	4%	68*	89%
CC1CN(S(=O)(=O)c2ccc(C(=O)Nc3nc(-c4cc5ccccc5o4)cs3)cc2)CC(C)O1 (stereo not drawn)	0%	7	8%	-11%	-5	0%

High-throughput results (PubChem)
